Results filed as inconclusive are left out. The source made the active and inactive calls. Unless noted, calls follow the shape of the dose curve; as a rule, active = well fitted curve in the direction sought with a large enough effect; inconclusive = small, poorly fitted or top-dose-only effect, or another doubt; inactive = no such curve, though single readings can be large; an effect the other way counts as inactive or inconclusive.
Tests used:
C33A = assay: Primary qHTS to identify gynecologic anti-cancer compounds using libraries of approved drugs and bioactive compounds (AID 1345084); conditions: Gynecologic cancer cell panel viability, ATPlite luminescence, 48 h; series mostly up to 57.5 µM; also: % is scaled to controls: 0 for no effect and ±100 for the full control effect; nearly all actives have a fitted effect of over 55% in size
Procedure, shortened: (§1)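 Cells, 1,000 per well, were allowed to settle for 16 h at 37 C before compound addition. Five concentrations were tested for 48 h, and viability was read by ATPlite luminescence after 15 min at room temperature.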

CAOV3 = assay: as above; conditions: Gynecologic cancer cell panel viability, ATPlite luminescence, 48 h; series mostly up to 57.5 µM
Procedure, shortened: as §1

CASKI = assay: as above; conditions: Gynecologic cancer cell panel viability, ATPlite luminescence, 48 h; series mostly up to 57.5 µM
Procedure, shortened: as §1

Es-2 = assay: as above; conditions: Gynecologic cancer cell panel viability, ATPlite luminescence, 48 h; series mostly up to 57.5 µM
Procedure, shortened: as §1

HeLa = assay: as above; conditions: Gynecologic cancer cell panel viability, ATPlite luminescence, 48 h; series mostly up to 57.5 µM
Procedure, shortened: as §1

Hek293T = assay: as above; conditions: Gynecologic cancer cell panel viability, ATPlite luminescence, 48 h, control line for the selectivity index; series mostly up to 57.5 µM
Procedure, shortened: as §1

JEG-3 = assay: as above; conditions: Gynecologic cancer cell panel viability, ATPlite luminescence, 48 h; series mostly up to 57.5 µM
Procedure, shortened: as §1

OV90 = assay: as above; conditions: Gynecologic cancer cell panel viability, ATPlite luminescence, 48 h; series mostly up to 57.5 µM
Procedure, shortened: as §1

PA-1 = assay: as above; conditions: Gynecologic cancer cell panel viability, ATPlite luminescence, 48 h; series mostly up to 57.5 µM
Procedure, shortened: as §1

SKOV3 = assay: as above; conditions: Gynecologic cancer cell panel viability, ATPlite luminescence, 48 h; series mostly up to 57.5 µM
Procedure, shortened: as §1

Tov-21-G = assay: as above; conditions: Gynecologic cancer cell panel viability, ATPlite luminescence, 48 h; series mostly up to 57.5 µM
Procedure, shortened: as §1

Tov112D = assay: as above; conditions: Gynecologic cancer cell panel viability, ATPlite luminescence, 48 h; series mostly up to 57.5 µM
Procedure, shortened: as §1

UISO = assay: qHTS assay to identify novel small-molecules to repurpose for Merkel cell carcinoma treatment (AID 1296009); conditions: MCC and control cell lines, CellTiter-Glo viability, 72 h; series mostly up to 46 µM; also: potency is read from the fitted curve at half-maximal effect; nearly all actives have a fitted effect of over 60% in size
Procedure, shortened: (§2)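 Cells exposed to NPC (8-point) and MIPE (11-point) compound dilutions for 72 hr at 37 degree celsius; viability read by CellTiter-Glo luminescence, normalized to no-cell and DMSO in-plate controls.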

WaGa = assay: as above; conditions: MCC and control cell lines, CellTiter-Glo viability, 72 h; series mostly up to 46 µM
Procedure, shortened: as §2

astro = assay: Drug repurposing screens with cells derived from glioblastoma tumor samples (AID 1345199); conditions: viability, ATP luminescence, 48 h; series mostly up to 91.6 µM; also: % is scaled to controls: 0 for no effect and ±100 for the full control effect; nearly all actives have a fitted effect of over 40% in size
Procedure, shortened: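 Four patient lines of CD133+ GBM neurospheres were screened at several concentrations; hits were retested in those lines plus three slower-growing GBM lines, using 48-hour treatment and ATP-based viability.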

[1] = target: Nuclear receptor subfamily 1 group I member 2 (Rattus norvegicus) (UniProt Q9R1A7); assay: qHTS assay for small molecule activators of the rat pregnane X receptor (rPXR) signaling pathway (AID 651751; call rule not given here; also: 0% is about no effect); conditions: rPXR reporter cells, luciferase (One-Glo), 24 h
[2] = qHTS assay for small molecule activators of the human pregnane X receptor (PXR) signaling pathway (AID 720659; call rule not given here; also: 0% is about no effect)

Sequence of Nuclear receptor subfamily 1 group I member 2 (Rattus norvegicus) (Q9R1A7 whole entry, looked up): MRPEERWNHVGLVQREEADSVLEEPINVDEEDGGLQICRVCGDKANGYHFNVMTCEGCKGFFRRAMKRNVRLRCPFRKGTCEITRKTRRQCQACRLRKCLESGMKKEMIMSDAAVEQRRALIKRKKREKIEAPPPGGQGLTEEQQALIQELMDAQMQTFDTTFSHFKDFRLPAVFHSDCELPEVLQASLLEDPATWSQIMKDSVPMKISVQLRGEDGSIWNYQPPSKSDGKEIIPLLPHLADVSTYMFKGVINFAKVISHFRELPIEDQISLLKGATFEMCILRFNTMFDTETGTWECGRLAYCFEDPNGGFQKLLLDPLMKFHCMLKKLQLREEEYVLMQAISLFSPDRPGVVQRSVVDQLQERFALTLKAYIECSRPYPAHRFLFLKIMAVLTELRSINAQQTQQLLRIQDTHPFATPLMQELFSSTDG

CC(=O)c1cc2c(cc1O)OC(C)(C)C=C2
inactive: Potency (C33A) | Potency (CAOV3) | Potency (CASKI) | Potency (Es-2) | Potency (HeLa) | Potency (Hek293T) | Potency (JEG-3) | Potency (OV90) | Potency (PA-1) | Potency (SKOV3) | Potency (Tov-21-G) | Potency (Tov112D)

CC12CCC(OC3OC(CO)C(O)C(OC4OC(CO)C(O)C(O)C4O)C3O)CC1CCC1C2CCC2(C)/C(=C3/COC(=O)C3)CCC12O (configuration not stated)
inactive: Potency (C33A) | Potency (CAOV3) | Potency (CASKI) | Potency (Es-2) | Potency (HeLa) | Potency (Hek293T) | Potency (JEG-3) | Potency (OV90) | Potency (PA-1) | Potency (SKOV3) | Potency (Tov-21-G)

Cc1ccc(N)cc1O
inactive: Potency (Es-2) | Potency (HeLa) | Potency (Hek293T) | Potency (astro) | max response [1] 0.897% | outcome [2]
active: Potency (UISO) 24.3 µM | Potency (WaGa) 6.11 µM

CC1(C)CCCC2(C)C(C(=O)O)=CCC12 (configuration not stated)
inactive: Potency (C33A) | Potency (CAOV3) | Potency (CASKI) | Potency (Es-2) | Potency (HeLa) | Potency (Hek293T) | Potency (JEG-3) | Potency (OV90) | Potency (PA-1) | Potency (SKOV3) | Potency (Tov-21-G)

CC(C)C(CO)Nc1nc(Nc2ccc(C(=O)O)c(Cl)c2)c2ncn(C(C)C)c2n1 (configuration not stated)
inactive: Potency (C33A) | Potency (CAOV3) | Potency (CASKI) | Potency (Es-2) | Potency (HeLa) | Potency (Hek293T) | Potency (JEG-3) | Potency (OV90) | Potency (PA-1) | Potency (SKOV3) | Potency (Tov-21-G) | Potency (Tov112D)

C[C@@H]1C(=O)O[C@H]2C[C@]34[C@H]5C[C@@H](C(C)(C)C)[C@]36[C@@H](OC(=O)[C@H]6O)O[C@]4(C(=O)O5)[C@]21O
inactive: Potency (C33A) | Potency (CAOV3) | Potency (CASKI) | Potency (Es-2) | Potency (HeLa) | Potency (Hek293T) | Potency (JEG-3) | Potency (OV90) | Potency (PA-1) | Potency (SKOV3) | Potency (Tov-21-G) | Potency (Tov112D)

CON(C)C(=O)[C@H](O)[C@H](Cc1ccccc1)NC(=O)c1cc2cc(Cl)ccc2[nH]1
inactive: Potency (C33A) | Potency (CAOV3) | Potency (CASKI) | Potency (Es-2) | Potency (HeLa) | Potency (Hek293T) | Potency (JEG-3) | Potency (OV90) | Potency (PA-1) | Potency (SKOV3) | Potency (Tov-21-G) | Potency (Tov112D)

O=C(/C=C/c1ccc(O)cc1)N[C@@H](Cc1ccc(O)cc1)C(=O)O
inactive: Potency (C33A) | Potency (CAOV3) | Potency (CASKI) | Potency (Es-2) | Potency (HeLa) | Potency (Hek293T) | Potency (JEG-3) | Potency (OV90) | Potency (PA-1) | Potency (SKOV3) | Potency (Tov-21-G) | Potency (Tov112D)

COC(=O)CC(O)CC(O)/C=C/c1c(C)ccc2c1C(O)CC(C)C2 (configuration not stated)
inactive: Potency (C33A) | Potency (CAOV3) | Potency (CASKI) | Potency (Es-2) | Potency (HeLa) | Potency (Hek293T) | Potency (JEG-3) | Potency (OV90) | Potency (PA-1) | Potency (SKOV3) | Potency (Tov-21-G) | Potency (Tov112D)

Nc1nc2c(ncn2[C@@H]2O[C@H](CO)[C@@H](O)[C@H]2O)c(=O)[nH]1
inactive: Potency (C33A) | Potency (CAOV3) | Potency (CASKI) | Potency (Es-2) | Potency (HeLa) | Potency (Hek293T) | Potency (JEG-3) | Potency (OV90) | Potency (PA-1) | Potency (SKOV3) | Potency (Tov-21-G) | Potency (Tov112D)

COc1ccc(C2(O)c3ccccc3NC(=O)C2O)cc1 (configuration not stated)
inactive: Potency (C33A) | Potency (CAOV3) | Potency (CASKI) | Potency (Es-2) | Potency (HeLa) | Potency (Hek293T) | Potency (JEG-3) | Potency (OV90) | Potency (PA-1) | Potency (SKOV3) | Potency (Tov-21-G) | Potency (Tov112D)

O=C1NC(Cc2c[nH]c3ccccc23)C(=O)NC1Cc1c[nH]c2ccccc12 (configuration not stated)
inactive: Potency (C33A) | Potency (CAOV3) | Potency (CASKI) | Potency (Es-2) | Potency (HeLa) | Potency (Hek293T) | Potency (JEG-3) | Potency (OV90) | Potency (PA-1) | Potency (SKOV3) | Potency (Tov-21-G) | Potency (Tov112D)

C[C@@H]1O[C@@H](O[C@H]2[C@H](O[C@H]3CC[C@@]4(C)C(CC[C@]5(C)C4C=C[C@]46OC[C@@]7(CCC(C)(C)C[C@H]74)[C@@H](O)C[C@]65C)[C@]3(C)CO)O[C@H](CO)[C@@H](O)[C@@H]2O[C@@H]2O[C@H](CO)[C@@H](O[C@@H]3O[C@@H](C)[C@H](O)[C@@H](O)[C@H]3O)[C@H](O)[C@H]2O)[C@H](O)[C@H](O)[C@H]1O (some centres not stated)
inactive: activity change, negative = cytotoxicity (C33A) -24.9% [at 11.6 µM] | activity change, negative = cytotoxicity (CAOV3) -6.89% [at 11.6 µM] | activity change, negative = cytotoxicity (CASKI) -6.58% [at 11.6 µM] | activity change, negative = cytotoxicity (Es-2) -4.56% [at 11.6 µM] | activity change, negative = cytotoxicity (HeLa) -11.4% [at 11.6 µM] | activity change, negative = cytotoxicity (Hek293T) -7.26% [at 11.6 µM] | activity change, negative = cytotoxicity (JEG-3) -0.552% [at 11.6 µM] | activity change, negative = cytotoxicity (OV90) -28.6% [at 11.6 µM] | activity change, negative = cytotoxicity (PA-1) -23.2% [at 11.6 µM] | activity change, negative = cytotoxicity (SKOV3) -29.1% [at 11.6 µM] | activity change, negative = cytotoxicity (Tov-21-G) -25.6% [at 11.6 µM] | activity change, negative = cytotoxicity (Tov112D) -4.43% [at 11.6 µM]

CC[C@@](C)(Nc1ccnc(-c2c[nH]c3ncccc23)n1)C(=O)NCC(F)(F)F
inactive: Potency (C33A) | Potency (CAOV3) | Potency (CASKI) | Potency (Es-2) | Potency (HeLa) | Potency (Hek293T) | Potency (JEG-3) | Potency (OV90) | Potency (PA-1) | Potency (SKOV3) | Potency (Tov-21-G) | Potency (Tov112D)
